Assay outcomes as filed in PubChem BioAssay.
IL-1B inflam inh = qHTS for Inhibitors of Inflammasome Signaling: IL-1-beta AlphaLISA Primary Screen. AID 743279, 2014. THP-1 LPS/ATP IL-1B secretion, AlphaLISA, 16 h; hits give low values. 360,000 tested, 4.7% active. activity change, % at 57.5 µM; in the data active means activity change below about -50%; inconclusive means mostly about -30% to -49%
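THP-1 cells pretreated 1 hr with compounds (up to 57.5 uM final), then stimulated with LPS (250 ng/mL final) plus ATP (1.25 mM final); secreted IL-1B measured by AlphaLISA after 16 hr, decreased signal indicating inhibition.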
DT40 TDP1 CPT = qHTS for Inhibitors of human tyrosyl-DNA phosphodiesterase 1 (TDP1): qHTS in cells in presence of CPT; chicken DT40 Tdp1-/-;hTDP1 cells + 20 nM CPT, ATP luminescence, 48 h; Potency, µM (titrated, usually from 46.2 µM), hits mostly inhibitors; 420,000 tested, 12% active; further: nearly all actives have a fitted effect of over 55% in size
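Chicken DT40 Tdp1-/- cells complemented with human TDP1, 400 cells/well, exposed to compounds plus 20 nM camptothecin for at least 48 h at 37 C; viability read as ATP content by CellTiter-Glo luminescence.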
Giardia kill = Small Molecules that selectively kill Giardia lamblia: qHTS; AID 540267, 2011; Giardia lamblia trophozoite viability; activity change, % at 7.66 µM, hits read low; 340,000 tested, 0.15% active; in the data active means activity change below about -80%; inconclusive means between about -30% and that limit;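 further: parasites exposed to compound for two days anaerobically before the ATP read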
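Trophozoites 100 cells/well + cpd; 48 hrs, 37 deg C, anaerobic. ATPLite 1-Step added, 15-30 min RT, luminescence read (ATP-based viability).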
ELG1 repair inh = qHTS screen for small molecules that inhibit ELG1-dependent DNA repair in human embryonic kidney (HEK293T) cells expressing luciferase-tagged ELG1; 330,000 tested, 2.3% active; HEK293T ELG1-luciferase reporter, luminescence, 16 h; DNA damage induced by 5-fluorouridine; Potency, µM (doses to about 46.1 µM), usual class: inhibitors; further: nearly all actives have a fitted effect of over 55% in size
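HEK293T cells expressing luciferase-tagged ELG1 (2,000/well) received 5-Fluorouridine plus compound or DMSO for 16 hr at 37 °C. Luciferase was read by ONE-Glo luminescence after 30 min at room temperature.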
TDP1 cell noCPT = qHTS for Inhibitors of human tyrosyl-DNA phosphodiesterase 1 (TDP1): qHTS in cells in absence of CPT. Potency, µM (doses to about 46.2 µM), most hits filed as inhibitors. DT40 Tdp1-/- hTDP1 cells, no CPT, ATP luminescence, 48 h. 420,000 tested, 15% active; further: nearly all actives have a fitted effect of over 55% in size
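Luminescent ATP content (CellTiter-Glo) served as the growth readout. Knockout chicken DT40 cells expressing human TDP1 were exposed to compounds without camptothecin for a minimum 48 hr at 37 °C.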
TDP1 inh = qHTS Assay for Inhibitors of Tyrosyl-DNA Phosphodiesterase (TDP1) | Tyrosyl-DNA phosphodiesterase 1 (Homo sapiens), Q9NUW8 | recombinant TDP1, AlphaScreen DNA substrate cleavage | Potency, µM (doses to about 130 µM), usual class: inhibitors | 350,000 tested, 0.28% active | AID 485290, 2010; further: nearly all actives have a fitted effect of over 40% in size
Target sequence (Q9NUW8 whole entry, looked up): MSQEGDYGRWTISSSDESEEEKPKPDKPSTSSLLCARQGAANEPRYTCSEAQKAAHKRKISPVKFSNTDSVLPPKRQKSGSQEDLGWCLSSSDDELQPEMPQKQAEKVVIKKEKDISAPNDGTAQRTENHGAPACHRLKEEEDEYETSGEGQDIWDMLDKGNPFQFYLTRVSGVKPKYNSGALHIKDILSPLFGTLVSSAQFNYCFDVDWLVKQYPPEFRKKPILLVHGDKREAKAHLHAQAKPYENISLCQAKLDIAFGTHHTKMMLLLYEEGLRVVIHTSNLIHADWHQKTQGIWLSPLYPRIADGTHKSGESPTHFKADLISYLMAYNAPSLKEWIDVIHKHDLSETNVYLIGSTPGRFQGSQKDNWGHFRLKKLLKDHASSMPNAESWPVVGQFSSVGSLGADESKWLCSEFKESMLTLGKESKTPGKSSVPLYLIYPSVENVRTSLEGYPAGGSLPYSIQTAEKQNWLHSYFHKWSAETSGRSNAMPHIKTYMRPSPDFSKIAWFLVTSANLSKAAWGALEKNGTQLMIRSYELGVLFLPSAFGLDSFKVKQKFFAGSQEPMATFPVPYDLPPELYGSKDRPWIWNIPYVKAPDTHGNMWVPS
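Tdp1 1 nM final; 15 min RT w/ cpd; substrate 15 nM, 5 min; beads 10 ug/ml, 10 min; AlphaScreen read. Neg ctrl: no enzyme.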
Each line names hits and unclear results; the compound was inactive in the other large screens. Shown are actives, neighbours in structure and some others; about 19% of the full set was active somewhere. Unless noted, the call rests on the fitted dose curve; in most records, active means well fitted curve in the direction sought with a large enough effect; inconclusive means small, poorly fitted or top-dose-only effect, or another doubt; inactive means no such curve, though single readings can be large; an effect the other way counts as inactive or inconclusive.

CN(c1ccccc1)S(=O)(=O)c1cccc(C(=O)NCc2ccccc2CN2CCCC2)c1	DT40 TDP1 CPT inconclusive, TDP1 cell noCPT inconclusive
CC(C)Cc1nnc(NC(=O)CSc2nc(-c3ccccc3)cc(=O)[nH]2)s1	ELG1 repair inh inconclusive, TDP1 cell noCPT inconclusive
CCOC(=O)c1ccc(NC(=O)CC2C(=O)N(c3ccc(C)cc3)C(=O)N2C2CCCC2)cc1 (stereo not given)	DT40 TDP1 CPT inconclusive, TDP1 cell noCPT 21µM (no result: IL-1B inflam inh, Giardia kill, ELG1 repair inh)
Cc1cccc(C(=O)Nc2cccc(OCc3cc(=O)n4cccc(C)c4n3)c2)c1	none (no result: IL-1B inflam inh, Giardia kill, ELG1 repair inh)
COc1ccc(C2CC(C(F)(F)F)n3ncc(C(=O)Nc4cccc(O)c4)c3N2)cc1OC (stereo not given)	ELG1 repair inh 14.6µM, TDP1 cell noCPT inconclusive
CN1CCN(c2ncnc3ccc(-c4cccc(NS(C)(=O)=O)c4)cc23)CC1	DT40 TDP1 CPT 3.7µM, TDP1 cell noCPT 6.5µM (no result: IL-1B inflam inh, Giardia kill, ELG1 repair inh, TDP1 inh)
O=C(c1cnn2c(C(F)(F)F)cc(-c3ccccc3)nc12)N1CCCCC1c1cccnc1 (stereo not given)	DT40 TDP1 CPT inconclusive, ELG1 repair inh inconclusive, TDP1 cell noCPT inconclusive
Cc1cccc(CNC(=O)c2ccc3oc(=O)n(Cc4ccccc4)c3c2)c1	DT40 TDP1 CPT inconclusive, TDP1 cell noCPT inconclusive (no result: IL-1B inflam inh, Giardia kill, ELG1 repair inh)
COc1ccc2cc3cc(C(=O)NCc4ccc5c(c4)OCO5)oc3nc2c1	none
O=C(COc1cccc(Cl)c1)Nc1cc(S(=O)(=O)N2CCOCC2)ccc1N1CCOCC1	IL-1B inflam inh inconclusive, DT40 TDP1 CPT inconclusive, ELG1 repair inh inconclusive, TDP1 cell noCPT 18.4µM
COc1ccc(S(=O)(=O)Nc2ccc3c(c2)C(=O)N([C@H](C)CO)C[C@H](C)[C@@H](CN(C)S(=O)(=O)c2ccc(F)cc2)O3)cc1	DT40 TDP1 CPT inconclusive, ELG1 repair inh inconclusive, TDP1 cell noCPT inconclusive
CCc1ccc(Nc2n[n+](-c3ccccc3)c(-c3cccc(C)c3)s2)cc1	DT40 TDP1 CPT 7.3µM, TDP1 cell noCPT 5.8µM
COc1ccc(CNC(=O)Cc2c(C)c3c(cc(C)c4c(C)c(C)oc43)oc2=O)cc1	none (no result: IL-1B inflam inh, Giardia kill, ELG1 repair inh)
Cc1ccc(N(CC(=O)N2CCCC2)S(C)(=O)=O)c(C)c1	none (no result: TDP1 inh)
Cn1c(SCc2cccc([N+](=O)[O-])c2)nc2ccccc2c1=O	DT40 TDP1 CPT 16.4µM, ELG1 repair inh inconclusive, TDP1 cell noCPT 11.6µM
CCCNC(=O)c1cc(S(=O)(=O)N2CCC3(CC2)OCCO3)ccc1F	none (no result: Giardia kill, ELG1 repair inh, TDP1 inh)
Cc1c(Cl)cccc1-n1c(SCC(=O)NCc2ccccc2)nc2n[nH]c(C)c2c1=N	DT40 TDP1 CPT 15µM, TDP1 cell noCPT 12µM (no result: IL-1B inflam inh, Giardia kill, ELG1 repair inh)
COCCNC(=O)CN1C(=O)NC2(CCCc3ccccc32)C1=O (stereo not given)	none (no result: TDP1 inh)
Cc1ccc(S(=O)(=O)N(C)c2ccc3c(c2)C(=O)c2ccccc2-3)cc1	DT40 TDP1 CPT 16µM, TDP1 cell noCPT inconclusive (no result: Giardia kill, ELG1 repair inh, TDP1 inh)
COc1ccc(Nc2ncc(C(=O)N3CCN(Cc4ccccc4)CC3)c3ccccc23)cc1	IL-1B inflam inh -96.6, DT40 TDP1 CPT 18.4µM, ELG1 repair inh 16.4µM, TDP1 cell noCPT inconclusive
Cc1ccccc1OCC(=O)NCC(C)(C)N1CCOCC1	none
OC(CNC1CCCc2ccccc21)COc1ccc2ccccc2c1 (stereo not given)	DT40 TDP1 CPT inconclusive, TDP1 cell noCPT 21µM
CC(CC(=O)NCc1ccco1)S(=O)(=O)c1ccc2c(c1)CCN2C(=O)C1CC1 (stereo not given)	DT40 TDP1 CPT 18µM, TDP1 cell noCPT inconclusive
CCOc1cc(CNCc2cc(OC)cc(OC)c2)ccc1OC	IL-1B inflam inh -58, DT40 TDP1 CPT 13µM, TDP1 cell noCPT 8.2µM (no result: TDP1 inh)
O=C(COC(=O)c1ccc2ncsc2c1)NC(=O)C1CCCCC1	none (no result: IL-1B inflam inh, ELG1 repair inh)
COC(=O)c1ccc(Cl)cc1NC(=O)N1CC(C)Oc2ccccc21 (stereo not given)	DT40 TDP1 CPT inconclusive, TDP1 cell noCPT inconclusive (no result: IL-1B inflam inh, Giardia kill, ELG1 repair inh)
CCN(c1ccccc1)S(=O)(=O)c1ccc(Cl)c(C(=O)NCCc2ccc(OC)cc2)c1	DT40 TDP1 CPT 18.4µM, TDP1 cell noCPT inconclusive
Cc1cc(C)cc(C(=O)NC(CC(N)=O)c2ccc(N3CCC(Br)CC3)c([N+](=O)[O-])c2)c1 (stereo not given)	DT40 TDP1 CPT inconclusive, TDP1 cell noCPT inconclusive (no result: TDP1 inh)
O=C(Cn1nc(Cl)nc1Cl)c1ccccc1	DT40 TDP1 CPT inconclusive, TDP1 cell noCPT 14.6µM (no result: TDP1 inh)
COc1ccccc1CN1CC(C(=O)NCc2cc(F)ccc2C)CCC1=O (stereo not given)	ELG1 repair inh inconclusive (no result: TDP1 inh)
O=C1CCCN1CCC1CCN(C2CC(=O)N(c3ccc(F)cc3)C2=O)CC1 (stereo not given)	DT40 TDP1 CPT 18.4µM, TDP1 cell noCPT 20.6µM (no result: ELG1 repair inh)
CCCNS(=O)(=O)c1cc(-c2nnc3c4ccccc4c(C)nn23)ccc1OC	none (no result: IL-1B inflam inh, Giardia kill, ELG1 repair inh)
CCCCCc1c(-c2ccc(Br)cc2)ncn1CCc1ccccc1OC	IL-1B inflam inh -83, DT40 TDP1 CPT 6.5µM, TDP1 cell noCPT 4.6µM (no result: Giardia kill, ELG1 repair inh, TDP1 inh)
COc1cc(CNCc2cc(OC)c(OC)c(OC)c2)cc(OC)c1	DT40 TDP1 CPT 13µM, TDP1 cell noCPT 23µM (no result: TDP1 inh)
Cc1ccc(S(=O)(=O)Nc2ccc(N(C)S(=O)(=O)c3ccc(C)cc3)cc2)cc1	ELG1 repair inh inconclusive, TDP1 cell noCPT inconclusive
O=C(C1=C[C@H](c2ccc(C(F)(F)F)cc2)C[C@H](OCCCCO)O1)N1CCN(Cc2ccc3c(c2)OCO3)CC1	IL-1B inflam inh -66.6, DT40 TDP1 CPT inconclusive, TDP1 cell noCPT inconclusive
O=C(O)c1ccc(/C=N/Nc2ccc(S(=O)(=O)N3CCCC3)cc2[N+](=O)[O-])cc1	none
